Measured values taken from article PMC4336329 (PLoS ONE, 2015).
The campaign covered roughly 310,000 compounds. About 14,000 (4.5%) showed an effect of 50% or more. Effects have a minus sign here. This excerpt belongs to a sample that is enriched for strong results.

Biological target: human ether-à-go-go-related gene (hERG) potassium channel (human, UniProt Q12809)
Experiment: primary screen, population patch clamp on CHO cells stably expressing hERG; higher = less effect of the substance
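Note: peak tail current of the secondary pulse compared with the same well before compound.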

Chain of human ether-à-go-go-related gene (hERG) potassium channel (Q12809 whole entry, looked up): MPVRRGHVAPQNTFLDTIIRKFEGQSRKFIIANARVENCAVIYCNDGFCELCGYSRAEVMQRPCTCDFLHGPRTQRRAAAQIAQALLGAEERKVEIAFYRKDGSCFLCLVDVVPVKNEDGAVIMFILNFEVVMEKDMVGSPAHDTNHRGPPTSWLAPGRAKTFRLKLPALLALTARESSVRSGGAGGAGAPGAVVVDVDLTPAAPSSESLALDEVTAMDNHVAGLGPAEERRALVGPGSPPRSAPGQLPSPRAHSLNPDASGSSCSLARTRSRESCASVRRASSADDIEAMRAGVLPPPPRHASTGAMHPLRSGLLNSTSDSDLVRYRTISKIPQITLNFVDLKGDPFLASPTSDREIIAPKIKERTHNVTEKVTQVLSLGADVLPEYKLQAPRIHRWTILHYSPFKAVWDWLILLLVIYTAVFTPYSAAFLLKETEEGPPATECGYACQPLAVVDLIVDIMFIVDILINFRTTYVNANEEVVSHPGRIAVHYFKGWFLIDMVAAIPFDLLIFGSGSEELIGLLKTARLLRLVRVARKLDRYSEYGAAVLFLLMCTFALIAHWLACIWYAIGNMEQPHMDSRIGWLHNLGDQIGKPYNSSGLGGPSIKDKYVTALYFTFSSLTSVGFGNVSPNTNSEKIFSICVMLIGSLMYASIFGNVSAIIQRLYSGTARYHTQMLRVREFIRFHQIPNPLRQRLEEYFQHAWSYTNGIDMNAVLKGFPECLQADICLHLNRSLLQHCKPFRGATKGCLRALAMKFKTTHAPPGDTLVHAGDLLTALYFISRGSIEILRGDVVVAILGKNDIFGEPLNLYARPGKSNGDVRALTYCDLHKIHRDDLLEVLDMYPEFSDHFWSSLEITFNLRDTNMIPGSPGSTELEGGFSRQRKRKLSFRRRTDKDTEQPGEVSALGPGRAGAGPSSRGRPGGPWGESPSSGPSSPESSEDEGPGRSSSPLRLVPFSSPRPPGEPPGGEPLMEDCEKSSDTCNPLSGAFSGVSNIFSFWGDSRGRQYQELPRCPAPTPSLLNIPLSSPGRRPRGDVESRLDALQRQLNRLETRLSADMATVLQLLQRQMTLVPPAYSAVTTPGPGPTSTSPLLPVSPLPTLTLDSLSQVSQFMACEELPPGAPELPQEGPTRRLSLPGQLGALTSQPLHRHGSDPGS

SMILES	hERG current change (%, negative = inhibition) at 10uM [%]
CCOC(=O)C1=C(N)OC2=C(C(=O)CC(C)(C)C2)C1c1ccc(C)s1 (stereo not drawn)	-42.3
COc1cc2c(c(OC)c1OC)-c1c(cc(OC)c(OC)c1OC)C[C@](C)(O)[C@@H](C)C2	-73.7
CN1CCN(CCOc2ccc(Cc3ccccc3)cc2)CC1.Cl	-23.4
CCc1ccccc1N(C(C)=O)c1nc(CCl)cs1	6.77
Cc1cccc(C)c1NC(=O)C1(C)c2cccc[n+]2CC(=O)N1Cc1cccs1.[I-] (stereo not drawn)	6.18
CCn1c(/N=C/c2ccccc2NS(=O)(=O)c2ccc(C)cc2)nc2ccccc21	-19.8
C/C(=N\N1CCN(Cc2ccc(Cl)cc2)CC1)c1ccc([N+](=O)[O-])cc1	-72.6
C=C1CCN([C@H](C(=O)NCc2ccccc2)C(C)C)S(=O)(=O)c2ccccc21	3.33
CC12CCC(=O)N1C(C(=O)NCc1ccccc1Cl)CS2 (stereo not drawn)	-9.42
Cc1cc(/C=C(\C#N)C(=O)NCc2ccco2)c(C)n1-c1cccnc1	-23.2
Cc1ccc(SCc2[nH]nc3c2C(c2cccnc2)C(C#N)=C(N)O3)cc1 (stereo not drawn)	-2.64
O=c1[nH]c(O)c(N=Nc2ccc(S(=O)(=O)N3CCOCC3)cc2)c(=O)[nH]1	-4.59
CCOC(=O)c1ccc(CNC(=O)c2cc(COc3ccccc3SC)on2)o1	1.07
O=C(Nc1ccc2oc(=O)ccc2c1)c1ccc(-c2ccc(Cl)cc2)o1	3.37
O=C(CN1CCN(c2cccc(Cl)n2)CC1)N1CC(O)CO1 (stereo not drawn)	19.6
Cc1c(Cl)cccc1NC(=O)CN1CCC(C(O)(c2ccccc2)c2ccccc2)CC1	-12.3
CN1CCN(c2ccc(NC(=O)c3ccc([N+](=O)[O-])o3)cc2Cl)CC1	-57.3
COCCN=C1N[C@@H](c2ccccc2)C(C(=O)OC)=C(C)N1Cc1ccccc1	-16.8
CCCn1c2ccccc2c2cnn(CC(=O)NC3CCN(Cc4ccccc4)CC3)c(=O)c21	-55.1
O=C(Nc1ncc(Cc2cccc(Cl)c2)s1)c1ccc([N+](=O)[O-])cc1	10.6
CCc1ccc(CN2CCC(N3CCC(C(=O)N4CCCC4)CC3)CC2)o1	-70
CCOC(=O)c1[nH]c(C)c(C(=O)N2CCc3ccccc32)c1C	-12.6
CN(Cc1ccc(C#CCCO)cc1)CC1CCCN(CCc2ccc(Cl)cc2)C1 (stereo not drawn)	-70.9
CNC(=O)C(C)Sc1ccc(S(=O)(=O)N2CCOCC2)cn1 (stereo not drawn)	-0.356

SMILES	hERG current change (%, negative = inhibition) at 10uM [%]
CCOC(=O)c1c(NC(=O)CN2CCOCC2)sc2c1CCCC2=O	-6.33
CCN1CCCC1CNCc1cccc(OC)c1OCc1ccccc1.Cl (stereo not drawn)	-26.9
Cc1cc(OCC(=O)NC2CCN(Cc3ccccc3)CC2)c2c(C)c(C)c(=O)oc2c1	-22.4
Cc1cc(-c2n[nH]c(=S)n2/N=C/c2ccco2)n[nH]1	7.99
CN1CCN(c2c(/C=N/O)c3ccccc3n2C)CC1	-51.5
O=C(C1CCC(=O)N(C2CC2)C1)N1CCC(Oc2ccccc2F)CC1 (stereo not drawn)	2.26
O=C(COc1ccc([N+](=O)[O-])cc1)Nc1ccc(N2CCN(C(=O)c3ccco3)CC2)cc1	6.27
CC(C)c1ccc(S(=O)(=O)N2CCN(C(=O)n3ccnc3)CC2)cc1	-35.8
CCCc1[nH]nc2c1C(c1ccc(O)c(OC)c1)C(C#N)=C(N)O2 (stereo not drawn)	-31.9
COc1ccc(CCNC(=O)Cc2ccc([N+](=O)[O-])cc2)cc1OC	-11.6
Cc1ccc2nc(Cl)c(CN(Cc3cccs3)C(=O)C3CC3)cc2c1	8.82
Cc1ccc(CN2CCN(C(=O)c3ccco3)CC2)cc1	-13.5
Cc1ccc(N(CC(O)CON=C2c3ccccc3-c3ccccc32)S(C)(=O)=O)cc1 (stereo not drawn)	15.5
CN1C(C(=O)NCc2ccc(OC(F)(F)F)cc2)CC2Cn3c(nc4cc5ccccc5cc43)C21 (stereo not drawn)	-69.4
Cc1ccc(NC(=O)C(C)OC(=O)Cn2cnc3ccccc3c2=O)cc1 (stereo not drawn)	-12.4
CC(C)Oc1ccc(/C=C(\NC(=O)/C=C/c2ccco2)C(=O)NCCc2nc3ccccc3[nH]2)cc1	-28.6
O=c1nccc(Nc2ccccc2)[nH]1	16.4
CCCN(CC(=O)Nc1ccccc1C)C(=O)c1ccc(N2CCCC2)c([N+](=O)[O-])c1	-41.3
CC(=O)NN1C(=O)/C(=C\c2ccc(Cl)cc2)SC1=S	0.662
O=C(Nc1cccc(S(=O)(=O)N2CCOCC2)c1)C1CCCN(C(=O)c2ccc(Cl)cc2)C1 (stereo not drawn)	-32.4
Oc1ccc(Cl)cc1CNCc1ccc(Cl)cc1	-3.68
Brc1ccc(-c2cn3c(n2)CCc2ccc4cccnc4c2-3)cc1	12.5
Cn1c(CN2CCCCC2)nc2cc(NC(=O)c3cccc(Br)c3)ccc21	-63.3
CCc1ccc2ncc(S(=O)(=O)c3ccc(C)c(C)c3)c(N3CCCC3)c2c1	0.769

SMILES	hERG current change (%, negative = inhibition) at 10uM [%]
CC(=O)Nc1ccc(SCC(=O)Nc2oc(C)c3c(C)n[nH]c(=O)c23)cc1	8.72
CCN(CC(=O)Nc1c(F)cccc1F)C(=O)c1cccc(-n2cccc2)c1	-27.1
COc1ccccc1OCC(=O)NCC(C)NC(=O)COc1ccccc1OC (stereo not drawn)	4.93
O=C(/C=C/c1ccccc1)N(Cc1cccc(Cl)c1)C1CCS(=O)(=O)C1 (stereo not drawn)	-25.6
CC(NC(=O)Cn1ccsc1=N)C12CC3CC(CC(C3)C1)C2.Cl (stereo not drawn)	-34.4
CC(Oc1ccc(Cl)cc1Cl)C(=O)OCC(=O)c1c(N)n(C)c(=O)n(C)c1=O (stereo not drawn)	-71.2
Cc1ccc(C2(C)NC(=O)N(CC(=O)NC(C)c3ccccc3)C2=O)cc1 (stereo not drawn)	11.7
COc1ccc(OC)c(NC(=O)CSc2nnc(C3CCCCC3)n2N)c1	-17.4
CN(C)S(=O)(=O)N1CCN(c2ccc(Cl)cc2)CC1	-14.4
O=C(Cc1ccc(Cl)cc1)Nc1ccc(N2CCCC2)cc1	17.3
COc1cc2cc(CN(CCc3cccc(C)c3)C(=S)NCCCN3CCOCC3)c(=O)[nH]c2cc1OC	-66.9
C[N+]12CCC(CC1)C(C(O)(c1cccc(Cl)c1)c1cccc(Cl)c1)C2.[I-] (stereo not drawn)	13.6
Cn1ccnc1C(=O)c1cc(=O)c2ccccc2o1	8.14
Cc1ccc2[nH]c3c(c2c1)CN(C(=O)CN1CCN(Cc2ccc4c(c2)OCO4)CC1)CC3	-54.8
CC(=O)c1cccc(NC(=O)CCN2C(=O)C3CC=CCC3C2=O)c1 (stereo not drawn)	5.49
CC(C)Cn1c(N2CCN(CC(=O)Nc3ccc(Cl)cc3)CC2)nc2ccccc21	-70.5
O=C(COc1ccccc1)N1CCN(S(=O)(=O)c2cccs2)CC1	-31
COc1ccc(S(=O)(=O)NCC2CCCN(Cc3ccc(OC)cc3F)C2)cc1 (stereo not drawn)	-42
CCN(CC)c1nc2ccccc2n2cnnc12	-16.4
CCOc1ccccc1N1CCN(Cc2cccc(OC)c2OC)CC1	-17
CCc1cccc(CC)c1-n1c(-c2cccnc2)n[nH]c1=S	18.1
FC(F)(F)c1nc(SCc2ccc(Cl)cc2Cl)n[nH]1	-0.342
O=C(Nc1cccc(F)c1)C1CCN(C(=O)c2ccco2)CC1	-26.4
COc1cccc(-c2cc(CC3(O)CCN(CCCc4ccccc4)CC3)on2)c1	-89.1

SMILES	hERG current change (%, negative = inhibition) at 10uM [%]
COc1ccccc1C(=O)Nc1ccnn1C1CCN(Cc2cn(C)c3ccccc23)CC1	-83.6
O=C(NCC1CCCO1)c1ccc(NC(=O)c2cccc(Br)c2)cc1 (stereo not drawn)	16.4
O=C(CCOc1ccccc1)OCC(=O)c1cc2ccccc2o1	-10.3
COc1ccc(OC)c(S(=O)(=O)N2CCCC(C(=O)NCc3ccco3)C2)c1 (stereo not drawn)	-5.29
COc1ccccc1OCCSc1ncnc2nc[nH]c12	4.63
Cc1ccc(OCCN2CCCC2)cc1.O=C(O)C(=O)O	-3.76
CC12CCC(C(N)=O)(c3nc4ccccc4nc31)C2(C)C (stereo not drawn)	-4.08
O=C(NCC(=O)N1CCN(S(=O)(=O)/C=C/c2ccccc2)CC1)c1ccc(Cl)cc1	-23.1
Cc1ccc(O)c(N=NC2=C(O)CC(C)(C)CC2=O)c1	3.16
Cc1ccc(N=Nc2c(O)n(CN3CCOCC3)c3ccccc23)cc1	3.48
CC(C)c1ccc(N(CC(=O)NCCc2ccccc2)C(=O)c2csnn2)cc1	-60
COC(=O)c1sccc1-n1cccc1C(=O)C(=O)N1CCOCC1	-78.3
Cc1ccc(NC(NC(=O)c2ccccc2[N+](=O)[O-])C(Cl)(Cl)Cl)cc1 (stereo not drawn)	-5.27
CCOc1ccc(CN(C)C(=O)CCNC(=O)c2ccco2)cc1	1.35
Cc1cccc(OCC(O)CN2C(C)(C)CC(O)CC2(C)C)c1C (stereo not drawn)	-51.3
O=C(COc1ccccc1)Nc1ccccc1C(=O)NCc1ccco1	-6.63
COc1ccccc1CNC(=O)c1cc(-c2ccncc2)nc2c(Cl)cccc12	10.5
Cc1cc(C)n2cc(-c3ccc(Cl)cc3)c(C(=O)O)c2n1	-50.9
O=C(NCC1CC1)Nc1ccccc1	16.3
O=C(O)c1cc(-c2ccc(Cl)cc2)n(-c2ccc(Cl)cc2)n1	38.2
Fc1ccc(NC(=S)NC2CCN(Cc3ccccc3)CC2)cc1	-30
